Growth data for 13 compounds are collected here from PubChem BioAssay (NCI).

Compounds without any hit were thinned out: in the full panel of roughly 83,000, 20% have a hit.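 Plates (96-well) were seeded with cells, treated with compound at one concentration, and incubated for 48 hours before percent growth was determined.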 A number with no mark means an inactive call. Calls of active or inactive are those of the source. Rule for the calls: active = growth percent below 10; inactive = the rest.

Test in all cases: NCI-60 one-dose screen, 48 h (100 = growth as untreated, 0 = no growth, -100 = all killed)
What all share (conditions): 10 µM unless noted

The subject of assay [1] is SK-MEL-2 melanoma.
Assay [2] relates to EKVX NSCLC.
Assay [3] relates to SN12C renal.
Assay [4] concerns UO-31 renal.
For assay [5], the system named is TK-10 renal.
Assay [6] deals with ACHN renal.
Assay [7] has as its system CAKI-1 renal.
Assay [8] has as its system A498 renal.
Assay [9] has as its system CCRF-CEM leukemia.
Assay [10] deals with MOLT-4 leukemia.

Turning to `COc1ccc2c(c1)c(-c1noc(C(=O)c3cn(C)c4ncc(Br)cc34)n1)cn2C`, the growth in assay [1] was 97.4%; in assay [2], 75.4%; in assay [3], 77.6%; in assay [4], 70.5%; in [5] it was 21.8%; in assay [6], 39.8%. In addition, the growth in assay [7] is 68.9%; in assay [8] it was 48.5%; in assay [9], 56.9%; in assay [10], 77.2%.

For the compound `Clc1ccccc1/C=N\Nc1ccccn1`, the growth was 92.8% in assay [1]; 76.2% in assay [2]; 92.2% in assay [3]; 66.8% in assay [4]; 66.7% in assay [5]; 87.7% in assay [6]. Also, the growth in [7] is 80.2%; in assay [8], 110%; in assay [9] it was 95.1%.

On to `COc1cc(/C=C/C(=O)/C=C/c2ccc(-n3ccnc3C)cc2)ccc1O`, for which the growth was 100% in assay [1]; 102% in assay [2]; 91.4% in assay [3]; 4.27% (active) in assay [4]; 88% in assay [5]; 58.8% in [6]. Further, the growth was 95.6% in assay [7], 78.8% in assay [8] and 35.5% in assay [9].

With `CCCn1ccnc1C(O)c1ccc(OCc2ccccc2)c(OC)c1` (configuration not stated), the growth in assay [1] was 91.3%; in assay [2] it was 89.3%; in assay [3] it was 92.3%; in [4] it was 63.7%; in [5], 77.8%; in [6], 93.6%. The growth in assay [7] is 74.8%; in assay [8] it was 102%; in [9], 94%; in assay [10], 98.5%.

Regarding `O=C(NNc1ccc(-c2ccccc2)nn1)c1ccccc1`, the growth in assay [1] was 107%; in assay [2], 95.2%; in assay [3], 97.2%; in assay [4], 89%; in [5], 107%; in [6], 100%. Also, the growth in assay [7] was 82.2%; in [8], 92.4%; in [9] it was 107%; in assay [10], 90.3%.

With `COc1ccc2c(c1)C(C)Cc1c(Cl)nc(C)nc1N2C` (configuration not stated), the growth was 37.3% in assay [1]; 34.4% in assay [2]; 32.6% in assay [3]; 50.9% in [4]; 44.4% in [5]; 55.2% in assay [6]. Further, the growth is 25.4% in assay [7], -5.78% (active) in assay [8] and 14.7% in [9].

For `c1cc2ccc3cc2cc1CNCCN1CCNCc2ccc4ccc(cc4c2)CNCCN(CCNC3)CCNCc2ccc3ccc(cc3c2)CNCC1`, the growth in [1] is -9.83% (active); in assay [2], 48.7%; in assay [3] it was 1.52% (active); in assay [4], 82.4%; in assay [5], 75.2%; in assay [6], 91.2%. The growth is 93.8% in assay [7], 100% in assay [8] and 51% in assay [9].

`O=C(CCN1CCCCC1)c1ccc(Cl)cc1`: the growth was 104% in assay [1]; 101% in assay [2]; 111% in assay [3]; 96% in [4]; 103% in assay [5]; 110% in [6]. Besides, the growth in assay [7] is 95.2%; in [8] it was 79.5%; in assay [9], 93.6%.

Regarding `O=C1COCCN1c1ccc(NCc2cn(Cc3ccccc3)c3ccccc23)cc1`, the growth in [1] is 97.6%; in [2], 94.4%; in assay [3], 96.2%; in assay [4], 63%; in assay [5], 12.3%; in assay [6], 101%. Moreover, the growth was -9.69% (active) in [7], -88.4% (active) in assay [8] and 96.4% in assay [9].

As for `CC(C)OC(=O)Nc1cc(F)c(F)cc1F`, the growth in [1] was 95.4%; in [2], 94.1%; in assay [3] it was 102%; in assay [4], 86.1%; in assay [5], 96.3%; in [6] it was 101%. Further, the growth in assay [7] was 97.1%; in assay [8] it was 93.6%.

With `Fc1cc2[nH]ncc2c2c3c(c(-c4cn[nH]c4)nc12)CCCC3`, the growth in assay [1] was -30.7% (active); in [2] it was 13.1%; in [3], 7.63% (active); in assay [4], -13.7% (active); in assay [5], 20%; in assay [6] it was 1.61% (active). Further, the growth was 2.83% (active) in assay [7], -56.5% (active) in [8], 7.75% (active) in assay [9] and 2.1% (active) in [10].

For the compound `O=C(O)CSCc1nnc2n(Cc3ccccc3)c(=O)c3c4c(sc3n12)CCCC4`, the growth in [1] was 79.3%; in assay [2] it was 93.2%; in [3], 96%; in assay [4], 90.2%; in assay [5], 127%; in assay [6], 89.3%. Besides, the growth was 99.2% in assay [7], 112% in assay [8], 81% in assay [9] and 71.8% in assay [10].

For `CN(C)CCOc1ccc(/C(=C(/CCCl)c2ccccc2)c2ccccc2)cc1`, the growth is 48.5% in assay [1]; 30% in [2]; 23.7% in assay [3]; 26.5% in [4]; 49.8% in assay [5]; 30.1% in assay [6]. Also, the growth in assay [7] was 30.8%; in assay [8], 65.7%; in assay [9], -6.69% (active); in assay [10], -4.84% (active).
